# Source: ChEMBL document CHEMBL1961873, “Compounds: GSK PKIS; Assays: Nanosyn kinase panel” (2012)
# Biological target: Tyrosine-protein kinase Fer (Homo sapiens) (UniProt P16591)
# Conditions: at 1 µM
# Tyrosine-protein kinase Fer (Homo sapiens), sequence (P16591 whole entry, looked up): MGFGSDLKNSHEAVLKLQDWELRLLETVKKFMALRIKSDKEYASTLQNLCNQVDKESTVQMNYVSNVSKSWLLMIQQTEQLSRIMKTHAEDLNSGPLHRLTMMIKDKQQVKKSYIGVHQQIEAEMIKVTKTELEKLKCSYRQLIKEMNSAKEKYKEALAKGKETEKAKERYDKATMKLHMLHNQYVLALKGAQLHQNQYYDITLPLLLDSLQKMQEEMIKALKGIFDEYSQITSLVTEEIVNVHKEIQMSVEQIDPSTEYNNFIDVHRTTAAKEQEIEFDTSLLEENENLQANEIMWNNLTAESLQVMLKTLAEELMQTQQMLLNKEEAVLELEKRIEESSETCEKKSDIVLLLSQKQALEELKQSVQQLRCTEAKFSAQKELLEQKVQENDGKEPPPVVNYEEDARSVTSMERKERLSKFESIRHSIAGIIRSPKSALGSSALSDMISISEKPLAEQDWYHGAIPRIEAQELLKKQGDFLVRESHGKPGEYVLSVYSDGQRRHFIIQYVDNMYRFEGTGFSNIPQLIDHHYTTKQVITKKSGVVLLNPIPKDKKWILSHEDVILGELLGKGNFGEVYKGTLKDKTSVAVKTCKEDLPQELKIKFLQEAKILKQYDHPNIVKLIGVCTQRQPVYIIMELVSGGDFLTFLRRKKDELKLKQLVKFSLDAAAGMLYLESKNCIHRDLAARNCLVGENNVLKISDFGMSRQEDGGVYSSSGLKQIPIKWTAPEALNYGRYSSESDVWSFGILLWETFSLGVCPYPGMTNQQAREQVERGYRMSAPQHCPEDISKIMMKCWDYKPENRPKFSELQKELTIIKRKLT
row,Compound,inhibition [%]
1,Fc1cccc(COc2ccc(Nc3ncnc4sc(-c5cccs5)cc34)cc2Cl)c1,9.05
2,CC1=C(C(=O)Nc2ccc3[nH]ncc3c2)C(c2ccc(F)cc2)NC(=O)N1 (configuration not stated),2.17
3,CCn1c(-c2nonc2N)nc2c(N3CCCC3)nccc21,2.34
4,CC(C)=Cc1cccc2c1/C(=N/Nc1ccc(S(N)(=O)=O)cc1)C(=O)N2,20.1
5,COc1cc2ncn(-c3cc(O[C@H](C)c4ccccc4Cl)c(C(N)=O)s3)c2cc1OC,16.7
6,COc1cc2ncn(-c3cc(O[C@@H](C)c4ccccc4Cl)c(C(N)=O)s3)c2cc1OC,8.42
7,Fc1cccc(COc2ccc(Nc3ncnc4cc(-c5ccc[nH]5)sc34)cc2Cl)c1,2.81
8,CN1CCC(C(=O)Nc2n[nH]c3nnc(-c4ccccc4)cc23)CC1,5.92
9,Cn1cc(C=C2C(=O)Nc3cccnc32)c2ccccc21,20.8
10,COc1ccc(-c2nn3ncccc3c2-c2ccnc(Nc3ccc(Cl)c(C(F)(F)F)c3)n2)cc1,3.06
11,NC(=O)c1cccc(Nc2nccc(Nc3cccc4[nH]ncc34)n2)c1,21.9
12,COc1ccc(-c2ccncc2)cc1C(N)=O,3.22
13,CS(=O)(=O)CCN(CC#N)Cc1ccc(-c2ccc3ncnc(Nc4ccc(OCc5cccc(F)c5)c(Cl)c4)c3c2)o1,1.14
14,CNC(=O)c1cncc(/C=C/c2c(Cl)cccc2Cl)c1,5.39
15,CCn1c(-c2nonc2N)nc2c(C#CC(C)(C)O)nc(CN3CCCC3)cc21,0.06
16,COc1ccccc1Nc1ncc(-c2ccccc2)o1,11.2
17,Cc1nn(C)c2cc(N(C)c3ccnc(Nc4cccc(S(N)(=O)=O)c4)n3)ccc12,35.8

row,Compound,inhibition [%]
1,CCn1c(-c2nonc2N)nc2cncc(C(=O)N3CC[C@H](N)C3)c21,3.76
2,O=C(Nc1n[nH]c2nc(-c3ccco3)c(Br)cc12)C1CC1,0.63
3,COc1ccc(-c2coc3ncnc(N)c23)cc1,2.33
4,O=C1NC(=O)C(c2cccc(Cl)c2)=C1Nc1ccc(O)c(Cl)c1,5.56
5,CS(=O)(=O)CCNCc1ccc(-c2ccc3ncnc(Nc4ccc(OCc5cccc(F)c5)c(C(F)(F)F)c4)c3c2)o1,1.93
6,O=C1NC(=O)C(c2ccccc2Cl)=C1Nc1cccc(O)c1,2.82
7,COc1cc2ncn(-c3cc(OCc4ccccc4Cl)c(C(N)=O)s3)c2cc1OC,8.52
8,Nc1ncnc2occ(-c3ccc(NC(=O)Nc4cccc(C(F)(F)F)c4)cc3)c12,33.6
9,COc1cc(C=NNc2ncnc3c2cnn3-c2ccccc2)ccc1O,4.88
10,CC1=C(C(=O)Nc2ccc3[nH]ncc3c2)C(c2ccc(Cl)c(Cl)c2)CC(=O)N1 (configuration not stated),1.24
11,NC(=O)c1ccc(-c2nc(-c3ccccn3)c(-c3ccc4c(c3)OCO4)[nH]2)cc1,6.64
12,COc1cccc(-n2ncc3c(N/N=C/c4cccc(F)c4)ncnc32)c1,3.05
13,Cc1nnc(-c2ccc(C)c(-c3ccc(C(=O)Nc4cccc(C#N)c4)cc3)c2)o1,1.72
14,N#Cc1c(NC(=O)c2cccc3ccccc23)sc2c1CCCC2,1.93
15,Cc1ccc(NC(=O)c2ccnc(N3CCCC3)c2)cc1-c1ccc(C(=O)NCC2CC2)cc1,1.67
16,COc1cc2ncn(-c3cc(OCc4ccccc4C(F)(F)F)c(C(N)=O)s3)c2cc1OC,10.5

# Biological target: Tyrosine-protein kinase Fes/Fps (Homo sapiens) (UniProt P07332)
# Conditions: at 0.1 µM
# Tyrosine-protein kinase Fes/Fps (Homo sapiens), sequence (P07332 whole entry): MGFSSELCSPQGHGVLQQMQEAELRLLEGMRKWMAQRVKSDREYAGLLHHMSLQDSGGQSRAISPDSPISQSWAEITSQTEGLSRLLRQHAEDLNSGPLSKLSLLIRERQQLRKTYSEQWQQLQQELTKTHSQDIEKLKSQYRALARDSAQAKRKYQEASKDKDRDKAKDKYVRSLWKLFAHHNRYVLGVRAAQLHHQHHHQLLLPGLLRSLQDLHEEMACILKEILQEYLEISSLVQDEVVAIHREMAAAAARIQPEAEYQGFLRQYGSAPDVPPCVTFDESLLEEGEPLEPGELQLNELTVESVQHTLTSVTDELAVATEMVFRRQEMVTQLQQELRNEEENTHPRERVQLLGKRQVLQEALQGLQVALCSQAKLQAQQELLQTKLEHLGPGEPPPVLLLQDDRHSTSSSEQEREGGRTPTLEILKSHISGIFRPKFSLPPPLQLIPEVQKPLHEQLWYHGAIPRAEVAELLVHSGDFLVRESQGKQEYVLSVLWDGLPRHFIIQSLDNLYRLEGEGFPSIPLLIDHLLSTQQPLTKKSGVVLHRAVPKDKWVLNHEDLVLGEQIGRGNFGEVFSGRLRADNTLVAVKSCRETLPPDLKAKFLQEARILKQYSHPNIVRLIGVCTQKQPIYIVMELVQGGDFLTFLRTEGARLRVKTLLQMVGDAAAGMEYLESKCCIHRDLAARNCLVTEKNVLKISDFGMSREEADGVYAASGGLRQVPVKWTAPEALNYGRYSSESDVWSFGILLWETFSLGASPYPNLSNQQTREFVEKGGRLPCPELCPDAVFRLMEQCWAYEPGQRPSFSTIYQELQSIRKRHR
row,Compound,inhibition [%]
1,Fc1cccc(COc2ccc(Nc3ncnc4sc(-c5cccs5)cc34)cc2Cl)c1,0.45
2,CC1=C(C(=O)Nc2ccc3[nH]ncc3c2)C(c2ccc(F)cc2)NC(=O)N1 (configuration not stated),0.59
3,CCn1c(-c2nonc2N)nc2c(N3CCCC3)nccc21,-2.72
4,NS(=O)(=O)c1ccc(N/N=C2\C(=O)Nc3ccc(C(=O)NCCc4c[nH]cn4)cc32)cc1,5.34
5,CC(C)=Cc1cccc2c1/C(=N/Nc1ccc(S(N)(=O)=O)cc1)C(=O)N2,0.31
6,COc1cc2ncn(-c3cc(O[C@H](C)c4ccccc4Cl)c(C(N)=O)s3)c2cc1OC,3.81
7,COc1cc2ncn(-c3cc(O[C@@H](C)c4ccccc4Cl)c(C(N)=O)s3)c2cc1OC,3.85
8,Fc1cccc(COc2ccc(Nc3ncnc4cc(-c5ccc[nH]5)sc34)cc2Cl)c1,1.96
9,CN1CCC(C(=O)Nc2n[nH]c3nnc(-c4ccccc4)cc23)CC1,3.95
10,Cn1cc(C=C2C(=O)Nc3cccnc32)c2ccccc21,1.69
11,COc1ccc(-c2nn3ncccc3c2-c2ccnc(Nc3ccc(Cl)c(C(F)(F)F)c3)n2)cc1,0.66
12,NC(=O)c1cccc(Nc2nccc(Nc3cccc4[nH]ncc34)n2)c1,-2.33
13,COc1ccc(-c2ccncc2)cc1C(N)=O,2.97
14,CS(=O)(=O)CCN(CC#N)Cc1ccc(-c2ccc3ncnc(Nc4ccc(OCc5cccc(F)c5)c(Cl)c4)c3c2)o1,0.82
15,CNC(=O)c1cncc(/C=C/c2c(Cl)cccc2Cl)c1,2.89
16,CCn1c(-c2nonc2N)nc2c(C#CC(C)(C)O)nc(CN3CCCC3)cc21,-1.26
17,COc1ccccc1Nc1ncc(-c2ccccc2)o1,4.25

row,Compound,inhibition [%]
1,Cc1nn(C)c2cc(N(C)c3ccnc(Nc4cccc(S(N)(=O)=O)c4)n3)ccc12,2.04
2,CCn1c(-c2nonc2N)nc2cncc(C(=O)N3CC[C@H](N)C3)c21,2.6
3,O=C(Nc1n[nH]c2nc(-c3ccco3)c(Br)cc12)C1CC1,2.91
4,COc1ccc(-c2coc3ncnc(N)c23)cc1,4.28
5,O=C1NC(=O)C(c2cccc(Cl)c2)=C1Nc1ccc(O)c(Cl)c1,0.55
6,CS(=O)(=O)CCNCc1ccc(-c2ccc3ncnc(Nc4ccc(OCc5cccc(F)c5)c(C(F)(F)F)c4)c3c2)o1,2.48
7,O=C1NC(=O)C(c2ccccc2Cl)=C1Nc1cccc(O)c1,1.81
8,COc1cc2ncn(-c3cc(OCc4ccccc4Cl)c(C(N)=O)s3)c2cc1OC,-0.24
9,Nc1ncnc2occ(-c3ccc(NC(=O)Nc4cccc(C(F)(F)F)c4)cc3)c12,3.8
10,COc1cc(C=NNc2ncnc3c2cnn3-c2ccccc2)ccc1O,2.59
11,CC1=C(C(=O)Nc2ccc3[nH]ncc3c2)C(c2ccc(Cl)c(Cl)c2)CC(=O)N1 (configuration not stated),1.63
12,NC(=O)c1ccc(-c2nc(-c3ccccn3)c(-c3ccc4c(c3)OCO4)[nH]2)cc1,1.52
13,COc1cccc(-n2ncc3c(N/N=C/c4cccc(F)c4)ncnc32)c1,1.31
14,Cc1nnc(-c2ccc(C)c(-c3ccc(C(=O)Nc4cccc(C#N)c4)cc3)c2)o1,0.91
15,N#Cc1c(NC(=O)c2cccc3ccccc23)sc2c1CCCC2,2.2
16,Cc1ccc(NC(=O)c2ccnc(N3CCCC3)c2)cc1-c1ccc(C(=O)NCC2CC2)cc1,5.28
17,COc1cc2ncn(-c3cc(OCc4ccccc4C(F)(F)F)c(C(N)=O)s3)c2cc1OC,2.56
